Values joined by “and” are separate entries in the source; they are usually repeats but may differ in a detail not shown here. Identical values can stand only once. Results filed as inconclusive are left out. Calls follow the shape of the dose curve; as a rule, active = well fitted curve in either direction with a large enough effect (not every such curve was filed as active); inconclusive = small, poorly fitted or top-dose-only effect, or another doubt; inactive = flat fitted curve, though single readings scatter.
Assay: NFAT Signaling Pathway (AID 444)
Settings: Jurkat NFAT-bla M1, carbachol, beta-lactamase ratio, 5 h; at 7.69 µM (top of the series)
Excerpt: NCGC Assay Overview: The nuclear factor of activated T cells (NFAT) family of transcription factors has been found primarily in most immune system cells and some other non-immune cells. NFAT plays the immunomodulatory role, primarily in T-cell activation and differentiation. NFAT target genes are also involved in the regulation of apoptosis and differentiation in non-immune cell types. The NFAT sequence was engineered to the upstream of the ?-lactamase reporter gene and transfected into Jurkat cells with co-transfection of muscarinic receptor1 [provided by Invitrogen Corp]. When an extracellular stimulus, such as carbachol, binds to the GPCR M1 receptor, it stimulates a signaling cascade that activates NFAT response element and ?-lactamase expression by phosphorylating the NFAT binding protein. This cell based ?-lactamase reporter gene assay can accurately monitor any changes occurring along the NFAT pathway, and can be used for screening small molecule inhibitor or activator upon activation by carbachol EC50 concentration. A small molecular library were screened in a titration series resulting in AC50s (can be either IC50s or EC50s).
NCGC Assay Protocol Summary: The cells were prepared in RPMI 1640 medium containing 0.1% dialyzed FBS and 25 mM HEPES at 1.6 x 10^6cell/ml. The assay was performed in 1536-well plate format as follows: 5 ul of cell preparation 23 nl of compounds 1ul of carbachol (final concentration 1 uM) Briefly centrifuge the plates and incubate at 37 °C for 5 hours 1 ul of CCF4 dye mixture Incubate the plates at RT for 1 hour Read the plate in EnVision plate reader (Ex= 405nm, and Em1=460nm and Em2=530nm). The %Activity was determined from the ratio of 460nm/530nm. Data normalization and AC50 calculations were accomplished using GeneData software.
% is scaled to controls: 0 for no effect and ±100 for the full control effect.

Activity change, negative = inhibition, inactive:
CC[C@@]12CCCN3CCc4c(n(c5ccccc45)C(=O)C1)[C@H]32 -5.89%

Same assay, conditions: Jurkat NFAT-bla M1, carbachol, beta-lactamase ratio, 5 h; at 7.69 µM (top of the series) unless noted

Activity change, negative = inhibition, inactive:
COCC(=O)N1CCC2(CC1)CN(Cc1ccccc1OC)C2 9.66%
COCC(=O)N1CCC[C@@]2(CCN(Cc3nccs3)C2)C1 0.146%
COCC(=O)N1CCC[C@@]2(CCN(C(=O)Nc3ccccc3)C2)C1 1.53%
O=C(c1cnccn1)N1CCC2(CCCN(c3ccc(-c4ccccc4)cc3)C2)CC1 -14.8%
N#Cc1cccc(-c2ccc3ncnc(NC4CCNCC4)c3c2)c1 3.08%
COc1ccc(Oc2ncc3ncc(=O)n(CCc4ccccc4)c3n2)cc1 -16.6%
CC(=O)NCCNc1ncncc1-c1ccccc1CN(C)C -2.17%
COc1ccccc1CNc1cc(-c2ccoc2)ncn1 -9.53%
N#Cc1cccc(NC(=O)N2CC[C@@]3(CCCN(C(=O)c4cnccn4)C3)C2)c1 12.8%
CC(=O)N1CCC2(CC1)CCN(c1ccccn1)CC2 -29.8%
COc1ccc(Oc2ncc3ncc(=O)n(Cc4ccc(F)cc4)c3n2)cc1 -10.2%
Cc1cccc(CNc2ncncc2-c2cccc(NS(C)(=O)=O)c2)c1 8.42%
CC(=O)NCCNc1ncnc2ccc(-c3ccc4c(c3)OCO4)cc12 12.4%
c1ccc(-c2ccc(N3CCCC4(CCNCC4)C3)cc2)cc1 24.2%
COc1ccccc1CNc1ccnc(-c2ccccc2C(F)(F)F)n1 -19.1%
COc1ncc2nc(C)c(=O)n(-c3ccccc3)c2n1 2.66%
CN(C)Cc1ccccc1-c1cc(N(C)C)ncn1 -11.7%
O=C(Nc1ccccc1)N1CC[C@@]2(CCCN(C(=O)c3csnn3)C2)C1 9.61%
COc1ccccc1-c1nc(NCc2cccnc2)c2ccccc2n1 -29.2%
COc1ccc2[nH]cc(CCNc3nc(-c4ccccc4CN(C)C)nc4ccccc34)c2c1 -26.8%
CN(C)c1ccc(-c2ccc3ncnc(NC4CC4)c3c2)cc1 -2.46%
COc1ccc(CNc2ncnc3ccc(-c4ccoc4)cc23)c(OC)c1 4.83%
Cc1noc(C)c1-c1ccc2ncnc(N3CCC(C(=O)O)CC3)c2c1 -4.03%
COCCn1c(=O)c(-c2ccccc2)nc2cnc(N3CCN(C)CC3)nc21 7.66%
O=c1c(-c2ccccc2)nc2cncnc2n1C1CC1 6.76%
Cc1[nH]ccc2c1[nH]c1cc(=O)ccc12 -37.6% [at 17.2 µM]
FC(F)(F)c1ccccc1-c1nccc(NCc2ccccc2)n1 -3.71%
Cn1cccc1C(=O)N1CCC2(CC1)CN(C(=O)Nc1cccc(F)c1)C2 6.99%
CCN1CCC[C@@H]1CNC(=O)c1cc(S(N)(=O)=O)ccc1OC -3.07% [at 38 µM] and -10.9% [at 38 µM]
c1ccc(Nc2ncncc2-c2ccoc2)cc1 0.789%
Cc1ccccc1-c1cc(N(C)Cc2ccco2)ncn1 -15.6%
CNc1ncncc1-c1ccccc1C(F)(F)F 11.4%
CC(C)NC(=O)N1CCC2(CC1)CCN(C(=O)c1cccn1C)CC2 7.13%
O=S(=O)(c1ccccc1)N1CCC[C@@]2(CCN(Cc3nccs3)C2)C1 -1.46%

Same assay, conditions: Jurkat NFAT-bla M1, carbachol, beta-lactamase ratio, 5 h; at 17.2 µM (top of the series)

Activity change, negative = inhibition, inactive:
CC[C@@]12CCCN3CCc4c(n(c5ccccc45)C(=O)C1)[C@H]32 -3.8%
CO/N=C(\C(=O)N[C@@H]1C(=O)N2C(C(=O)O)=C(COC(C)=O)CS[C@@H]12)c1csc(N)n1 -7.64%
C[C@@](N)(Cc1ccc(O)c(O)c1)C(=O)O -8.05%

Same assay, conditions: Jurkat NFAT-bla M1, carbachol, beta-lactamase ratio, 5 h; at 38 µM (top of the series)

Activity change, negative = inhibition, inactive:
CO/N=C(\C(=O)N[C@@H]1C(=O)N2C(C(=O)O)=C(COC(C)=O)CS[C@@H]12)c1csc(N)n1 3.41%
C[C@@](N)(Cc1ccc(O)c(O)c1)C(=O)O 7.56% and -10%

Source: PubChem BioAssay (NCATS)
